Measurements reported in PubChem BioAssay (EPA / NIEHS).
“And” between values parts separate entries of the source, which are not always exact repeats. Identical values can stand only once. Inconclusive results are not listed. Some structures have more than one record in an assay (separate samples or runs), and their calls can disagree. The source made the active and inactive calls. Rule for the calls, unless noted: active = hit-call score of the fitted dose curve at least 0.9, where 1 is the maximum; inconclusive = response in the unintended direction; inactive = score below 0.9.

Tests used:
[1] = test system: Thyroperoxidase (TPO), gene 54314; experiment: CCTE_Simmons_AUR_rTPO: CCTE's Amplex UltraRed Assay for Thyroperoxidase (TPO) Inhibition, Simmons Lab (AID 2283662);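 for AC50: potency for loss of signal meaning inhibition of peroxidase activity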
Method in brief: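 Cell-free peroxidase activity assay using rat thyroid gland microsomes with excess H2O2 (300 uM) and 25 uM Amplex UltraRed. Compounds tested from 5 nM to 87.5 uM; fluorescence measured after 30 min at 37C, analysed relative to DMSO baseline.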

[2] = CCTE_Simmons_CellTiterGLO_HEK293T: Viability Assessment in CCTE's Assays for Thyroperoxidase (TPO) Inhibition, Simmons Lab (AID 2283665);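 note: cells exposed to compound for 24 h before readout; actives reduce ATP signal below DMSO vehicle meaning cytotoxicity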
Method in brief: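 Cells were seeded overnight, then exposed to an eight-point series up to 87.5 uM final for 24 hours. CellTiter-Glo reagent was added and luminescence read after 20 min, giving ATP-based viability versus DMSO.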

[3] = molecular target: Cellular tumor antigen p53 (Homo sapiens) (UniProt P04637); experiment: TOX21_p53_BLA_p4_ratio: Tox21 HCT-116 p53 Agonism Beta-lactamase Assay, Ratio, Phase 4 (AID 2283601)
Method in brief: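 Signal is the blue/green (460nm/530nm) ratio of cleaved versus uncleaved CCF4-AM substrate, read after 2 h substrate loading. Cells were HCT116 carrying the p53-responsive beta-lactamase reporter, dosed 16 h at 37C, 5% CO2; CellTiter-Glo measured in parallel.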

[4] = Tanguay_ZF_120hpf_MORT_legacy: (Legacy) Oregon State University Tanguay Lab 120 Hour Post-fertilization zebrafish Assay for Mortality (AID 2283633)
Method in brief: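 Single dechorionated Tropical 5D embryos were held with test chemical (0.64% DMSO final) from 6 to 120 hpf at 28C under foil. Deaths at 24 or 120 hpf were recorded as binary calls, analysed for increase over DMSO controls.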

[5] = Tanguay_ZF_120hpf_YSE_legacy: (Legacy) Oregon State University Tanguay Lab 120 Hour Post-fertilization zebrafish Assay for Yolk Sac Edema (AID 2283634);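 for AC50: actives raise the incidence of yolk sac edema above the DMSO baseline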
Method in brief: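 Single dechorionated embryos were held in sealed plates at 28C with test chemical (0.64% DMSO final) from 6 hpf until 120 hpf. Edema of the yolk sac was then recorded as a binary endpoint; non-mortality endpoints were skipped for dead embryos.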

[6] = Tanguay_ZF_120hpf_AXIS_legacy: (Legacy) Oregon State University Tanguay Lab 120 Hour Post-fertilization zebrafish Assay for Body Axis Malformation (AID 2283635);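 for AC50: potency for an increased fraction of larvae scored with body axis malformation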
Method in brief: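 Each dechorionated embryo was exposed alone from 6 hpf, with DMSO at 0.64% (vol/vol) and trimethyltin chloride 5 uM as positive control. Axis malformation was recorded at 120 hpf unless the embryo had died.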

[7] = Tanguay_ZF_120hpf_JAW_legacy: (Legacy) Oregon State University Tanguay Lab 120 Hour Post-fertilization zebrafish Assay for Jaw Malformation (AID 2283638);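 for AC50: active means more embryos with jaw malformation than DMSO controls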
Method in brief: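 Wild-type 5D embryos, chorion removed at 4 hpf, dosed singly from 6 hpf; 28C static, sealed, foil-covered, to 120 hpf. Endpoint: jaw defect yes/no (brightfield); mortality excludes scoring.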

[8] = Tanguay_ZF_120hpf_BRAI_legacy: (Legacy) Oregon State University Tanguay Lab 120 Hour Post-fertilization zebrafish Assay for Brain Malformation (AID 2283641)
Method in brief: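 Static exposure of staged wild-type embryos until 120 hpf, kept at 28C with light excluded and final DMSO of 0.64% (vol/vol). Presence or absence of brain malformation was noted under brightfield; mortality precluded scoring.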

[9] = Tanguay_ZF_120hpf_SOMI_legacy: (Legacy) Oregon State University Tanguay Lab 120 Hour Post-fertilization zebrafish Assay for Somite Malformation (AID 2283647)
Method in brief: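 Somitogenesis defects are recorded as binary calls in whole larvae at 120 hpf after continuous static chemical exposure starting at 6 hpf in dechorionated 5D embryos. DMSO serves as negative control and baseline.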

[10] = Tanguay_ZF_120hpf_PFIN_legacy: (Legacy) Oregon State University Tanguay Lab 120 Hour Post-fertilization zebrafish Assay for Pectoral Fin Malformation (AID 2283648);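 note: each larva judged yes or no for fin defect by brightfield with dead larvae skipped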
Method in brief: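 Pectoral fin malformation was recorded as a binary endpoint at 120 hpf in wild-type Tropical 5D larvae, which had been dechorionated and exposed statically from 6 hpf at 28C in 0.64% DMSO. Dead embryos were excluded.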

[11] = Tanguay_ZF_120hpf_CFIN_legacy: (Legacy) Oregon State University Tanguay Lab 120 Hour Post-fertilization zebrafish Assay for Caudal Fin Malformation (AID 2283649)
Method in brief: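 Single dechorionated 5D wild-type embryos are dosed at 6 hpf (final DMSO 0.64%) and held statically at 28C. Caudal fin malformation is recorded as present or absent at 120 hpf under brightfield, excluding dead embryos.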

[12] = Tanguay_ZF_120hpf_PIG_legacy: (Legacy) Oregon State University Tanguay Lab 120 Hour Post-fertilization zebrafish Assay for Pigmentation Malformation (AID 2283650)
Method in brief: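 Pigment malformation recorded as a binary call at 120 hpf in zebrafish (Tropical 5D) exposed singly from 6 hpf after pronase dechorionation. Static, sealed, 28C exposure, 0.64% DMSO; mortality excludes scoring; positive-direction fit against DMSO.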

[13] = Tanguay_ZF_120hpf_CIRC_legacy: (Legacy) Oregon State University Tanguay Lab 120 Hour Post-fertilization zebrafish Assay for Circulatory Malformation (AID 2283651)
Method in brief: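 Embryos are dechorionated at 4 hpf, plated one per well at 6 hpf, then held under static exposure at 28C until 120 hpf. Malformations are recorded as binary calls; mortality excludes other endpoints.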

[14] = Tanguay_ZF_120hpf_SWIM_legacy: (Legacy) Oregon State University Tanguay Lab 120 Hour Post-fertilization zebrafish Assay for Swim Bladder Malformation (AID 2283654);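 note: swim bladder malformation in each larva scored yes or no under brightfield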
Method in brief: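 Scoring is binary for swim bladder defects at 120 hpf, by brightfield inspection of zebrafish larvae. Embryos were exposed singly from 6 hpf after pronase dechorionation, at 28C with 0.64% DMSO; mortality excluded scoring.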

[15] = Tanguay_ZF_120hpf_TRUN_legacy: (Legacy) Oregon State University Tanguay Lab 120 Hour Post-fertilization zebrafish Assay for Truncated Body (AID 2283655)
Method in brief: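 Single dechorionated zebrafish embryos received test chemical from 6 hpf in 0.64% DMSO, kept at 28C. At 120 hpf, brightfield inspection noted any truncated body.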

[16] = Tanguay_ZF_120hpf_EYE_legacy: (Legacy) Oregon State University Tanguay Lab 120 Hour Post-fertilization zebrafish Assay for Eye Malformation (AID 2283636);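 note: binary presence or absence of eye malformation scored by brightfield in 120 hpf larvae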
Method in brief: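 Binary brightfield scoring of eye defects at 120 hpf after static exposure from 6 hpf of single pronase-dechorionated wild-type embryos (28C, 0.64% DMSO). Non-mortality endpoints omitted where embryos died; fit vs DMSO.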

[17] = read-out: kallikrein-3 (KLK3), KLK3 (gene 354); experiment: LTEA_HepaRG_KLK3: Life Technologies and Expression Analysis (LTEA) Assay for kallikrein-3 (KLK3) using HepaRG (AID 2283652; active = hit-call score of the fitted dose curve at least 0.9, where 1 is the maximum; inactive = score below 0.9); conditions: mRNA level, 48 h; actives raise or lower the signal
Method in brief: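 KLK3 transcript levels were measured by TaqMan qRT-PCR with normalisation to three housekeeping genes. HepaRG cultures received chemicals for 48 h at up to 100 uM (half-log, 8 points, 0.5% DMSO vehicle), fitted in both directions against DMSO.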

[18] = read-out: solute carrier (SLC22A6), SLC22A6 (gene 9356); experiment: LTEA_HepaRG_SLC22A6: Life Technologies and Expression Analysis (LTEA) Assay for solute carrier (SLC22A6) using HepaRG (AID 2283653; active = hit-call score of the fitted dose curve at least 0.9, where 1 is the maximum; inactive = score below 0.9); conditions: mRNA level, 48 h; actives raise or lower the signal
Method in brief: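 Gene-expression endpoint in HepaRG hepatic cells: duplicate 8-point concentration-response, highest 100 uM, 48 h treatment in serum-free medium with 0.5% DMSO. SLC22A6 expression measured by qRT-PCR, normalised to ACTB/GAPDH/POLR2A.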

[19] = read-out: solute carrier (SLC10A1), SLC10A1 (gene 6554); experiment: LTEA_HepaRG_SLC10A1: Life Technologies and Expression Analysis (LTEA) Assay for solute carrier (SLC10A1) using HepaRG (AID 2283657; active = hit-call score of the fitted dose curve at least 0.9, where 1 is the maximum; inactive = score below 0.9); conditions: mRNA level, 48 h; actives raise or lower the signal
Method in brief: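 SLC10A1 transcript measured by TaqMan qRT-PCR, housekeeping-normalised, after 48 h chemical treatment of human HepaRG cells. Eight concentrations (half-log, max 100 uM, 0.5% DMSO vehicle) in duplicate; fitted bidirectionally against DMSO baseline.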

[20] = read-out: matrix metalloproteinase-1 (MMP1), MMP1 (gene 4312); experiment: LTEA_HepaRG_MMP1: Life Technologies and Expression Analysis (LTEA) Assay for matrix metalloproteinase-1 (MMP1) using HepaRG (AID 2283658; active = hit-call score of the fitted dose curve at least 0.9, where 1 is the maximum; inactive = score below 0.9); conditions: mRNA level, 48 h; actives raise or lower the signal
Method in brief: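 In this screen, human liver HepaRG cultures receive each chemical in duplicate for 48 h (top 100 uM, 0.5% DMSO). MMP1 expression is then quantified by TaqMan qRT-PCR with ACTB/GAPDH/POLR2A normalization.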

Measured: AC50

Chain of Cellular tumor antigen p53 (Homo sapiens) (P04637 whole entry, looked up): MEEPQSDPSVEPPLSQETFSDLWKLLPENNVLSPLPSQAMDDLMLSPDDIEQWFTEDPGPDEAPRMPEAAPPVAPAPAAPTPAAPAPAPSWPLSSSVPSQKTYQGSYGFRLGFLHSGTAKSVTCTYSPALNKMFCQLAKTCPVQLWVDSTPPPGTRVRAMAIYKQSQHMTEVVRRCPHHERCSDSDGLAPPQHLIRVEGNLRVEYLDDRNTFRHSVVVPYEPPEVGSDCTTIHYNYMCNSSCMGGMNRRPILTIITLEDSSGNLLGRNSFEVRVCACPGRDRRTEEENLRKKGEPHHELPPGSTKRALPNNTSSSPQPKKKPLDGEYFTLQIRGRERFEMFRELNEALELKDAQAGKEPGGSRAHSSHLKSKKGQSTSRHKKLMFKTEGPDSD

COc1cc([N+](=O)[O-])ccc1N
active: [2] 19.1 µM
inactive: [1]

c1cnc2c(c1)ccc1cccnc12
inactive: [3]

O=C1c2ccccc2C(=O)c2c(O)c(O)cc(O)c21
active: [3] 50.1 µM

O=C1OC2(c3ccccc31)c1cc(I)c(O)c(I)c1Oc1c2cc(I)c(O)c1I
active: [3] 73.9 µM | [1] 16 µM | [2] 5.7 µM
inactive: [3]

O=C1OC(=O)c2cc(-c3ccc4c(c3)C(=O)OC4=O)ccc21
inactive: [3]

Cc1[nH]nc2c1N=C(c1ccccc1Cl)c1cc([N+](=O)[O-])ccc1N2
inactive: [4] | [5] | [6] | [7] | [8] | [9] | [10] | [11] | [12] | [13] | [14] | [15]
active: [1] 2.9 µM | [2] 15.2 µM

O=C(c1cc(O)c(O)c(O)c1)c1ccc(O)c(O)c1O
active: [3] 79.2 µM and 49.9 µM

N=C(N)c1ccc(OCCCCCOc2ccc(C(=N)N)cc2)cc1
inactive: [4] | [5] | [6] | [16] | [7] | [8] | [12] | [13] | [14] | [15]

NC(=NCCCCCCN=C(N)/N=C(\N)Nc1ccc(Cl)cc1)/N=C(\N)Nc1ccc(Cl)cc1
active: [3] 71.4 µM [middle of 5 runs] | [2] 7.96 µM
inactive: [1]

Cc1cc(=O)oc2cc(O)ccc12
active: [3] 53.2 µM and 54.1 µM
inactive: [3]

O=C(CCCN1CCC(O)(c2ccc(Cl)cc2)CC1)c1ccc(F)cc1
inactive: [3] | [4] | [9] | [11] | [12] | [13] | [14] | [15]
active: [5] 13.1 µM | [6] 5.66 µM | [16] 4.96 µM | [7] 5.66 µM | [8] 4.16 µM | [10] 5.92 µM

CN(Cc1cnc2nc(N)nc(N)c2n1)c1ccc(C(=O)N[C@@H](CCC(=O)O)C(=O)O)cc1
inactive: [4] | [5] | [6] | [16] | [7] | [8] | [9] | [10] | [11] | [12] | [13] | [14] | [15]
active: [1] 9.76 µM | [2] 0.0489 µM

CN(C)c1ccc(C(=C2C=CC(=[N+](C)C)C=C2)c2ccccc2)cc1
inactive: [3]
active: [3] 15.8 µM

NCc1cccc(CN)c1
inactive: [3]

CNNCc1ccc(C(=O)NC(C)C)cc1
inactive: [3]

CCCCC=O
inactive: [4] | [6] | [9] | [10] | [13] | [17] | [18] | [14] | [15] | [19] | [20]
active: [5] 45.3 µM | [16] 38.4 µM | [7] 38.8 µM | [8] 54.8 µM

OCC(CO)(CBr)CBr
inactive: [4] | [5] | [6] | [16] | [7] | [8] | [9] | [10] | [11] | [12] | [13] | [14] | [15]

Cc1cc(C(C)(C)C)c(O)c(C(C)(C)C)c1
active: [1] 2.84 µM | [2] 24.5 µM
inactive: [3]

CCCCCCc1ccc(N)cc1
active: [1] 0.0476 µM | [2] 11.3 µM
inactive: [3]

CCCCCCCCCCCC
active: [1] 43.8 µM | [2] 31.8 µM

CN(C)CCOC(c1ccccc1)c1ccccc1
inactive: [4] | [16] | [9] | [12] | [14]
active: [5] 15.4 µM | [6] 22.3 µM | [7] 14.6 µM | [11] 14.1 µM | [15] 24.8 µM

NCCN
inactive: [3]
